Source: PubChem BioAssay
Compounds with a hit are over-represented: about 10% of the library has one in this group of screens.
Six1-Eya2 inh: blocks human Six1 binding to Eya2; activity change, % (concentration not given with the values); actives 0.56% (n = 360,000); AlphaScreen GST-Six1/His-Eya2 binding, biochemical; hits give low values; in the data active means activity change below about -65%; inconclusive means mostly about -30% to -63%; further: on the % scale 0 is the no-effect control and ±100 the full control effect
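Compounds are tested against tagged Six1 and Eya2 proteins bridged by glutathione donor and nickel acceptor beads; after a one-hour incubation at 37 °C without light, AlphaScreen emission is recorded.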
BAZ2B block: inhibitors of human BAZ2B bromodomain; Q9UIF8; AID 504333; actives 4.4% (n = 360,000); AlphaScreen BAZ2B-H3K14Ac peptide displacement; Potency, µM (highest dose often 114 µM), without a hit: at the top dose activity change, negative = inhibition, most hits filed as inhibitors; further: potency means the concentration at half of the fitted maximal effect; on the % scale 0 is the no-effect control and ±100 the full control effect; nearly all actives have a fitted effect of over 60% in size
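Complex of BAZ2B and biotin-H3K14Ac (50 nM apiece) forms over 30 min at RT, then faces library compounds up to 110 uM for another 30 min; AlphaScreen beads added, 20 min dark incubation, luminescence read.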
CtBP-E1A blk: CtBP/E1A binding inhibition; AlphaScreen GST-E1A/His-CtBP binding, 1536-well; hits give low values; activity change, % (concentration not given with the values); actives 0.49% (n = 340,000); AID 651724; in the data active means activity change below about -65%; inconclusive means mostly about -30% to -63%; further: on the % scale 0 is the no-effect control and ±100 the full control effect
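Homogeneous bead-based format: GST-tagged E1A captured on glutathione donor beads, His-tagged CtBP on nickel acceptor beads; compounds precede bead addition by 2 h at 37 °C.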
G9a block: inhibitors of human histone lysine methyltransferase G9a | Q96KQ7 | G9a H3K9 monomethylation, AlphaScreen, 2 h | Potency, µM (doses to about 102 µM), without a hit: at the highest dose activity, negative = inhibition, actives largely listed as inhibitors | actives 8.8% (n = 350,000) | AID 504332; further: potency means the concentration at half of the fitted maximal effect; on the % scale 0 is the no-effect control and ±100 the full control effect; nearly all actives have a fitted effect of over 75% in size
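G9a (20 nM) preincubated 15 min RT with compounds, then 500 nM biotinylated H3K9 peptide and 20 uM SAM added; 2 h RT reaction. Monomethyl-H3K9 product detected by AlphaScreen with anti-H3K9me1 antibody, streptavidin donor and anti-rabbit IgG acceptor beads.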
JMJD2A Tudor inh: JMJD2A Tudor domain (human) inhibition | AID 504339 | actives 4.4% (n = 390,000) | AlphaScreen JMJD2A-Tudor / H3K4me3 peptide binding | Potency, µM (doses to about 114 µM), for inactives: at the top dose activity change, negative = inhibition, hits mostly inhibitors | O75164; further: potency means the concentration at half of the fitted maximal effect; on the % scale 0 is the no-effect control and ±100 the full control effect; nearly all actives have a fitted effect of over 50% in size
Target sequence (O75164 whole entry, looked up, the tested form may be a part): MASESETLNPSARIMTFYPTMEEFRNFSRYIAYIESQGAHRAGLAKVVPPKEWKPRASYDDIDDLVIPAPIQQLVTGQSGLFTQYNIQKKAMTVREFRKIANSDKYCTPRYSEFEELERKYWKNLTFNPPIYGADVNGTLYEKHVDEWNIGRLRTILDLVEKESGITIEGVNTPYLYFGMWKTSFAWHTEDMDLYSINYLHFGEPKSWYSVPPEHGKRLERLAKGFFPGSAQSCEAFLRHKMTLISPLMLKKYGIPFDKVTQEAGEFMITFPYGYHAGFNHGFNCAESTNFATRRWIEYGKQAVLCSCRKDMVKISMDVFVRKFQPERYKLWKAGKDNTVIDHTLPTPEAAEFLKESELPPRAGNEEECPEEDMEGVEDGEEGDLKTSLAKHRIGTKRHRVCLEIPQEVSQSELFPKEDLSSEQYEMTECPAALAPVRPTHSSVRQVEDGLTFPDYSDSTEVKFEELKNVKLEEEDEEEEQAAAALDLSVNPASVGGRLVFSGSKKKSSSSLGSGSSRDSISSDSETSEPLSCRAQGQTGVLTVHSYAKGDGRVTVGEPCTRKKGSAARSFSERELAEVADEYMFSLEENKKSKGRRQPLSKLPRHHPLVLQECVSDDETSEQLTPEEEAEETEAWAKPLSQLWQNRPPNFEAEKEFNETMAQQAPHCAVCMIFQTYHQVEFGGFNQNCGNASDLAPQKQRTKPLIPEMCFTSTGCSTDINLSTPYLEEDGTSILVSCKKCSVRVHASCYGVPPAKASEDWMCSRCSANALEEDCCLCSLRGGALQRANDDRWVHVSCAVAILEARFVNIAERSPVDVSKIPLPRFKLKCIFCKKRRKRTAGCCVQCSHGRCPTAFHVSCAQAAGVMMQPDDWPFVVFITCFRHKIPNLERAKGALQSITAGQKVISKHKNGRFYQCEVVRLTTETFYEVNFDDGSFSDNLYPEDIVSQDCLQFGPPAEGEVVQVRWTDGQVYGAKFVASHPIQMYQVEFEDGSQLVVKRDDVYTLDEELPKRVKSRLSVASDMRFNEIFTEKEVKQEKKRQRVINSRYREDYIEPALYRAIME
HP1b binding inh: blocks HP1-beta chromodomain binding to methylated histone tails | P83916 | AlphaScreen HP1-beta / biotin-H3K9me3 peptide binding | Potency, µM (titrated, usually from 114 µM), inactives show at the top dose activity change, negative = inhibition, most hits filed as inhibitors | actives 0.56% (n = 390,000) | AID 540317; further: potency means the concentration at half of the fitted maximal effect; nearly all actives have a fitted effect of over 70% in size
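AlphaScreen: HP1-beta (50 nM) preformed 30 min with biotin-H3(1-18)K9me3 peptide (50 nM) in PBS pH 7.4, 0.01% Tween-20. Compound added for 30 min at RT, then streptavidin donor/nickel chelate acceptor beads (10 ug/mL) for 30 min.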
Starred values were filed as active, the others as inactive; ? = inconclusive; · = no result shown; [ ] = another dose, or the depositor's remark. Unless noted, the call rests on the fitted dose curve; in most records, active means well fitted inhibition curve with a large enough effect; inconclusive means small, poorly fitted or top-dose-only effect; inactive means no such curve, though single readings can be large or run the other way.

SMILES	Six1-Eya2 inh	BAZ2B block	CtBP-E1A blk	G9a block	JMJD2A Tudor inh	HP1b binding inh
COc1ccc(C2C=C(c3ccccc3)Nc3nc(NC(=O)/C=C/c4ccccc4Cl)nn32)cc1 (centres undefined)	·	-28%	·	?	-6%	46%
CCCCn1c(-c2nn(C)cc2Cl)n[nH]c1=S	3	-2%[57.1 µM]	1	13µM*	7.9µM*	3%
COCCN1C(=O)NC(=O)/C(=C\c2ccc(Br)cc2)C1=O	-1	-5%	·	45µM*	?	11%
C[C@@H]1O[C@@H](O[C@H]2C[C@@H](O)[C@]3(CO)[C@H]4[C@H](O)C[C@]5(C)[C@@H]([C@@H]6COC(=O)C6)CC[C@]5(O)[C@@H]4CC[C@]3(O)C2)[C@H](O)[C@H](O)[C@H]1O	·	·	·	23%[12.7 µM]	·	·
Cc1ccc(N2CCN(C(=O)c3cn(CC4CCCCC4)nn3)C(C)C2)cc1 (centres undefined)	-17	·	-19	·	?	3%
COc1cc(CN2CCN(C(=O)Cc3ccccc3)CC2)cc(OC)c1OC	-3	?	1	25µM*	7.1µM*	?
COc1ccccc1N1C(=O)NC(=O)/C(=C\c2cnn(-c3ccccc3)c2)C1=O	19	-26%	4	8.9µM*	?	60%
O=C(O)c1ccc[nH]c1=S	2	40µM*	-1	3.5µM*	0.89µM*	38%
Cn1c(O)c(/C=N/NC(=O)c2ccncc2)c(=O)n(C)c1=S	-10	?	·	28%[12.7 µM]	?	40%
COc1ccc(CN2CCN(Cc3ccccc3F)CC2)cc1	4	18µM*	0	4µM*	3.2µM*	18µM*
COc1ccc(C2NCc3ccccc3-n3cccc32)cc1 (centres undefined)	?	?	-12	71µM*	?	-15%
O=C(Cc1ccc(Cl)c(Cl)c1)N1CCCCC1CN1CCCC1 (centres undefined)	·	·	·	27µM*	·	·
CCOc1cc(/C=C2\C(=O)NC(=O)N(C)C2=O)cc([N+](=O)[O-])c1O	-7	-11%	1	50µM*	-2%	31%
Cc1ccc(-c2nc(CS(=O)CC(=O)NC3CCCC(C)C3C)c(C)o2)cc1 (centres undefined)	-1	-19%	-6	35µM*	-21%	29%
O=CC1=C(N2CCOCC2)/C(=C\c2ccccc2)CC1	-2	-10%	0	40µM*	-11%	35%
COc1ccc(Cn2c(O)c(C=NCCN3CCOCC3)c(=O)[nH]c2=O)cc1	5	-4%	1	40µM*	-5%	41%
CC(=O)OC1CC[C@]2(C)C(CCC3C2CC[C@]2(C)C(C4=CC(=O)OC4)C(OC(C)=O)CC32O)C1 (some centres undefined)	·	·	·	-1%[2.33 µM]	·	·
Cc1cccc(NC(=S)NC2CC3CCC(C2)N3Cc2ccco2)c1 (centres undefined)	0	12%[57.1 µM]	3	?	-9%	5%
COc1ccc(CN2C(=O)NC(=O)/C(=C\c3cc(OC)c(OC)c(OC)c3)C2=O)cc1	-8	?	-12	?	50µM*	-24%
CCc1ccc(CN2CCN(C(=O)Cc3ccccc3)CC2)cc1	0	25µM*	2	22µM*	20µM*	28µM*
CC(=O)Oc1ccc2c3c1OC1[C@@H](OC(C)=O)C=C[C@H]4[C@H](C2)N(C)CC[C@]314 (some centres undefined)	·	·	·	-42%[12.7 µM]	·	·
O=C(O)c1ccc([N+](=O)[O-])c([N+](=O)[O-])c1	9	·	-4	·	-21%	-13%
Fc1ccc(CNCCc2ccccc2)cc1	0	·	-14	?	22µM*	?
CCOc1cc(-c2ccc(N)c(OCC)c2)ccc1N	?	14µM*	-29	?	?	8.9µM*
COc1cc2c3cc1Oc1cc(ccc1O)C[C@@H]1c4c(cc(OC)c(O)c4Oc4cccc(c4)C[C@H]3N(C)CC2)CC[N+]1(C)C	·	·	·	-1%[21.5 µM]	·	·
NNC(=O)c1ccc(Cl)cc1	-5	-26%	8	-15%[59 µM]	-2%	40%
